Where “and” joins values, the source holds several entries; their conditions need not be identical. Equal entries are not always repeated. Inconclusive results are not listed. A number with no mark means an inactive call. Calls of active or inactive are those of the source. Calls come from the whole dose curve; as a rule, active = well fitted cell-killing curve with a large enough effect in the repeat runs; inconclusive = weak or mixed curves, or effect the other way; inactive = flat fitted curve, though single readings scatter.

The record followed here is PubChem BioAssay (Tox21).

Test [1] is described as follows: cAMP Responsive Elements (CRE) small molecule antagonists, cell-based qHTS assay: qHTS cell viability counter screen (AID 2060913). Note: nearly all actives have a fitted effect of over 40% in size. The essentials: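 Cytotoxicity counter screen multiplexed with the CRE-bla antagonist read: HEK293T cells in DMEM with dialyzed FBS and 25 mM HEPES were treated 3 hrs under 0.25 uM final NKH477, then viability measured by CellTiter-Glo luminescence.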
Background: qHTS replaces the single test concentration by a dilution series.

Test [2] in a line: cAMP Responsive Elements (CRE) small molecule agonists, cell-based qHTS assay: qHTS cell viability counter screen (AID 2060914). Note: nearly all actives have a fitted effect of over 50% in size. The method, boiled down: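 Cytotoxicity counter screen multiplexed with the CRE-bla reporter assay in HEK 293T cells: 3 h compound exposure at 37 °C, followed by CellTiter-Glo luminescence measured in the same wells.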
% is set by controls: 0 for no effect and ±100 for the full control effect; potency is the fitted concentration of half-maximal effect.

Consider `CN(C)CCc1c[nH]c2ccccc12`, for which the Potency entry in test [1] and in test [2] was “inactive” in each case.
Take `Clc1ccc(CO/N=C(\Cn2ccnc2)c2ccc(Cl)cc2Cl)c(Cl)c1`: the Potency result in test [1] and in test [2] was “inactive” each time.
Take `S=C1NCCN1`: the Potency entry in test [1] and in test [2] was “inactive” throughout.
Turning to `Cc1cc(C)cc(C)c1`, the Potency entry in test [1] and in test [2] was “inactive” each time.
Take `c1ccc2cc3c(cc2c1)-c1cccc2cccc-3c12`: the Potency entry in test [1] and in test [2] was “inactive” each time.
In the case of `O=C(O)C(F)(F)C(F)(F)C(F)(F)C(F)(F)C(F)(F)C(F)(F)C(F)(F)C(F)(F)F`, the Potency entry in test [1] and in test [2] was “inactive” throughout.
For `Cc1cccc(Cc2cnc[nH]2)c1C`, the Potency entry in test [1] and in test [2] was “inactive” each time.
For the molecule `C[C@H]1[C@@H]2Cc3ccc(O)cc3[C@@]1(C)CCN2C`, the Potency result in test [1] and in test [2] was “inactive” in each case.
On to `CCOP(=S)(OCC)Oc1ccc(S(C)=O)cc1` (configuration not stated), for which the Potency entry in test [1] and in test [2] was “inactive” throughout.
Turning to `O=C(Nc1ccc(Br)cc1)c1cc(Br)cc(Br)c1O`, the Potency entry in test [1] and in test [2] was “inactive” each time.
Regarding `CCC(=O)O[C@H]1CC[C@H]2[C@@H]3CCC4=CC(=O)CC[C@]4(C)[C@H]3CC[C@]12C`, the Potency result in test [1] and in test [2] was “inactive” in each case.
In the case of `O=S(=O)(Oc1ccc(Cl)cc1)c1ccc(Cl)cc1`, the Potency entry in test [1] and in test [2] was “inactive” each time.
For `CCCCCCCCBr`, the Potency result in test [1] and in test [2] was “inactive” in each case.
For the molecule `CC(=O)c1cc(C(C)(C)C)cc2c1CCC2(C)C`, the Potency result in test [1] and in test [2] was “inactive” throughout.
As for `CCCCc1c(C)nc(NCC)nc1OS(=O)(=O)N(C)C`, the Potency result in test [1] and in test [2] was “inactive” each time.
Take `CCC1(c2ccc(N)cc2)CCC(=O)NC1=O` (configuration not stated): the Potency entry in test [1] and in test [2] was “inactive” throughout.
Turning to `O=C1NCN(c2ccccc2)C12CCN(CC1COc3ccccc3O1)CC2` (configuration not stated), the Potency result in test [1] and in test [2] was “inactive” each time.
As to `ClCCCCl`, the Potency result in test [1] and in test [2] was “inactive” each time.
In the case of `Cc1ccccc1OP(=O)(Oc1ccccc1C)Oc1ccccc1C`, the Potency entry in test [1] and in test [2] was “inactive” throughout.
For the molecule `CCCSC(=O)N(CCC)CCC`, the Potency entry in test [1] and in test [2] was “inactive” in each case.
In the case of `Cc1c([N+](=O)[O-])c(C)c([N+](=O)[O-])c(C(C)(C)C)c1[N+](=O)[O-]`, the Potency result in test [1] and in test [2] was “inactive” in each case.
Regarding `CCOP(O)OCC`, the Potency result in test [1] and in test [2] was “inactive” each time.
On to `COCCl`, for which the Potency entry in test [1] and in test [2] was “inactive” in each case.
`CC(Cc1ccc(OCC(=O)O)cc1)NCC(O)c1csc(C(F)(F)F)n1` (configuration not stated): the Potency entry in test [1] and in test [2] was “inactive” throughout.
For `COc1ccccc1OC`, the Potency result in test [1] and in test [2] was “inactive” in each case.
Consider `CCN[C@@H](C)Cc1ccccc1`, for which the Potency result in test [1] and in test [2] was “inactive” in each case.
On to `CN(C)C(=O)Nc1ccc(Cl)cc1`, for which the Potency result in test [1] and in test [2] was “inactive” each time.
`COc1ccc(C=O)cc1O`: the Potency entry in test [1] and in test [2] was “inactive” each time.
Take `CNC(=O)N(C)c1nnc(C(C)(C)C)s1`: the Potency result in test [1] and in test [2] was “inactive” in each case.
On to `N#CC(C#N)=Cc1ccc(O)c(O)c1`, for which the Potency result in test [1] and in test [2] was “inactive” each time.
`CNC(=O)Oc1cccc(C(C)C)c1`: the Potency entry in test [1] and in test [2] was “inactive” each time.
Consider `CN1C(=O)NC(=O)C(C)(C2=CCCCC2)C1=O` (configuration not stated), for which the Potency result in test [1] and in test [2] was “inactive” throughout.
Take `ClC1=C(Cl)[C@]2(Cl)[C@H]3[C@H]([C@@H]4C=C[C@H]3C4)[C@@]1(Cl)C2(Cl)Cl`: the Potency result in test [1] and in test [2] was “inactive” in each case.
As for `CC(C)(C)c1ccc(CSc2cnn(C(C)(C)C)c(=O)c2Cl)cc1`, the Potency entry in test [1] and in test [2] was “inactive” throughout.
Regarding `CCc1cc(C)cc(CC)c1-c1c(OC(=O)C(C)(C)C)n2n(c1=O)CCOCC2`, the Potency entry in test [1] and in test [2] was “inactive” each time.
With `Cn1[nH]nnc1=S`, the Potency entry in test [1] and in test [2] was “inactive” in each case.
In the case of `Clc1ccccc1N1CCNCC1`, the Potency entry in test [1] and in test [2] was “inactive” in each case.
Take `CC1(C)[C@H](C(=O)O[C@H](C#N)c2cccc(Oc3ccccc3)c2)[C@@H]1C=C(Br)Br`: the Potency entry in test [1] and in test [2] was “inactive” in each case.
On to `CN1C[C@H](CNC(=O)OCc2ccccc2)C[C@@H]2c3cccc4c3c(cn4C)C[C@H]21`, for which the Potency result in test [1] and in test [2] was “inactive” in each case.
Take `COC1=CC(=O)O[C@@H](/C=C/c2ccccc2)C1`: the Potency result in test [1] and in test [2] was “inactive” throughout.
Regarding `CC(C)(C)C(=O)CCl`, the Potency result in test [1] and in test [2] was “inactive” throughout.
With `OP(O)c1ccccc1`, the Potency entry in test [1] and in test [2] was “inactive” in each case.
For the molecule `CCOC(=O)CCl`, the Potency result in test [1] and in test [2] was “inactive” each time.
Consider `CCC[CH2][Sn]([Cl])([Cl])[CH2]CCC`, for which the Potency in test [1] was 17.4 µM (active) and 18 µM (active); in test [2] it was 31 µM (active) and 30.6 µM (active).
For `CC(C)(c1ccccc1)c1ccc(O)cc1`, the Potency result in test [1] and in test [2] was “inactive” each time.
`COc1ncc(F)c2nc(S(=O)(=O)Nc3c(F)cccc3F)nn12`: the Potency entry in test [1] and in test [2] was “inactive” throughout.
In the case of `C=CCc1ccc(OC(=O)Cc2ccccc2)c(OC)c1`, the Potency result in test [1] and in test [2] was “inactive” each time.
Turning to `CCCCCCC(=O)CCCCCC/C=C/C[C@@H](O)[C@H](O)[C@@](N)(CO)C(=O)O`, the viability change, negative = cytotoxic in test [1] was 2.93% [at 18.9 µM]. Further, the activity change, negative = cytotoxicity in test [2] was -1.02% [at 18.9 µM].
Consider `CCOC(=O)/C=C(C)/C=C/C[C@@H](C)CCCC(C)C`, for which the Potency result in test [1] and in test [2] was “inactive” in each case.
`Clc1cccc(Cl)c1`: the Potency result in test [1] and in test [2] was “inactive” throughout.
With `Cc1ccc(Cl)c(O)c1`, the Potency result in test [1] and in test [2] was “inactive” each time.
